Screening results (PubChem)
Most compounds without a hit are left out; they make up all but 13% or so of the library.
FMDV antiviral: blocks foot and mouth disease virus | FMDV antiviral cell-based qHTS | Potency, µM (series often up to 57.9 µM), hits mostly inhibitors | 1.2% of 410,000 active | AID 1159524; calls by dose curve; tested in HEK293T cells; also: read-out not given here; nearly all actives have a fitted effect of over 45% in size
Shiga inhibitor: Shiga toxin inhibition | 9.2% of 290,000 active | AID 2315 | Vero cells, Shiga toxin protein synthesis inhibition reporter | inhibition, % at 38.7 µM; in the data active = inhibition mostly above about 28%, no sharp cut-off; inactive = mostly below about 43%
LASV entry inh: inhibitors of Lassa virus binding or cell entry; AID 540256; Potency, µM (top dose mostly 37.9 µM), most hits filed as inhibitors; 1.2% of 300,000 active; Lassa virus pseudotype entry inhibition, cell reporter; calls by dose curve; tested in HEK293 cells; also: nearly all actives have a fitted effect of over 50% in size
MARV entry inh: blocks Marburg virus binding to or entry into cells. Potency, µM (highest dose often 37.8 µM), hits mostly inhibitors. 1.8% of 300,000 active. Marburg virus pseudotyped entry inhibition, cell reporter; calls by dose curve; tested in HEK293 cells
Cycloheximide cs: counter-screen hit for Shiga toxin inhibitors, cycloheximide; cell reporter, cycloheximide protein synthesis inhibition counterscreen; max response, %; 12% of 300,000 active; in the data active = max response mostly above about 13%, no sharp cut-off; inactive = mostly below about 14%; also: read at 38.3 µM for the half of the compounds with a filed dose
HCV inh: blocks hepatitis C virus. Huh7.5.1 HCVcc-Cre infection, luciferase reporter, 44 h. 3.4% of 340,000 active. Potency, µM (highest dose often 41.8 µM), usual class: inhibitors; active = well fitted inhibition curve with a large enough effect; inconclusive = small, poorly fitted or top-dose-only effect, or another doubt; inactive = no such curve, though single readings can be large or run the other way
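Whole-lifecycle infectious HCVcc-Cre system; cells 1,000/well, compound then virus (~0.5 moi) added 4 h after plating, 44 h culture. Luciferase read 15 sec following 15 min substrate incubation, room temp.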
Hits are given with their value; – = inactive; ? = inconclusive; · = no result given.

SMILES	FMDV antiviral	Shiga inhibitor	LASV entry inh	MARV entry inh	Cycloheximide cs	HCV inh
Cc1ccc(NC(=O)CN2C(=O)NC3(CCCCC3C)C2=O)cc1S(=O)(=O)N1CCCCC1 (configuration not stated)	?	·	–	–	·	?
Cc1noc(C)c1C(=O)OCC(=O)NCCc1ccccc1	–	·	–	–	·	–
COc1ccc(OCC(=O)N2CCN(C(=O)c3ccc(OC)c(OC)c3)CC2)cc1	–	·	–	?	·	·
COc1cc(C2NC(=S)NC(O)(C(F)(F)F)C2C(=O)c2cccs2)cc(OC)c1O (configuration not stated)	–	11	–	–	40	–
CC1CCN(c2nc3ccc(C(=O)NCCCN4CCCCC4)cc3s2)CC1	–	29	·	·	28	–
Cc1ccc(NC(=O)c2cccc(NC(=O)/C=C/c3ccco3)c2)cc1C	–	136.8	–	?	57.2	?
COc1ccc(S(=O)(=O)N(C)CC(=O)Nc2ccc3c(c2)OCO3)cc1	·	–	–	–	–	?
Cc1ccc(OCC(=O)N/N=C\c2cccs2)c([N+](=O)[O-])c1	–	37	–	–	39	–
CCOC(=O)Cc1csc(NC(=O)c2sc3nc4ccc(CC)cc4cc3c2N)n1	–	81	–	?	24	–
CCC(=O)N(Cc1ccco1)Cc1cc2cc3c(cc2[nH]c1=O)OCO3	–	–	–	–	–	–
COc1ccc(C)cc1N(C(=O)c1ccccc1)c1nc2ccccc2s1	–	–	–	?	–	16µM
O=C1CN(/N=C/c2ccc(-c3ccc([N+](=O)[O-])cc3)o2)C(=O)N1	–	·	·	–	·	·
COc1ccc(Nc2nnc(SC(C(=O)Nc3cc(C)ccc3C)c3ccccc3)s2)cc1 (configuration not stated)	–	–	?	?	–	?
Cc1ccc(S(=O)(=O)N(C)CC(=O)NCC(=O)Nc2ccc(F)c(F)c2F)cc1	–	·	–	–	·	–
O=C(NCc1ccc2c(c1)OCO2)c1ccc(N2CCCC2=O)cc1	–	–	–	–	–	–
CC(Oc1ccc(F)cc1)C(=O)Nc1cccc(-c2nn[nH]n2)c1 (configuration not stated)	–	–	·	·	–	–
COC(=O)c1cc(NC(=O)c2cc(-c3ccc(OC)cc3)oc2C(F)(F)F)ccc1N1CCOCC1	–	–	·	·	–	7.08µM
CC(C)(C)c1ccc(C(=O)CCCSC2=C(C#N)C(c3ccco3)C3=C(CCCC3=O)N2)cc1 (configuration not stated)	–	–	?	?	–	6.3µM
CC(Oc1ccc(Cl)cc1Cl)C(=O)OCn1nnc2ccccc2c1=O (configuration not stated)	–	–	–	–	–	–
CCN(c1ccc(NC(=O)CCNC(=O)c2ccco2)cc1)C(C)C	–	–	–	–	–	–
Cc1ccccc1C(=O)N1CCC(c2nc3ccccc3s2)CC1	?	·	–	?	·	·
CC(=O)N(CN1C(=O)CCC1=O)c1ccc(Cl)c(Cl)c1	11µM	–	·	·	–	–
CCCCCC(=O)N1C[C@@H](O)[C@H](n2cc(C3CC3)nn2)C[C@@H]1c1ccccc1	–	·	·	·	·	·
N#Cc1nc(-c2ccccc2)oc1NCCCn1ccnc1	–	–	?	–	16	–
COc1ccc(-c2sc3ccccc3c2C#CCCO)cc1	–	–	·	·	–	?
SMILES	FMDV antiviral	Shiga inhibitor	LASV entry inh	MARV entry inh	Cycloheximide cs	HCV inh
Cc1ccc(S(=O)(=O)CCC(=O)Nc2ccc3nc(C)sc3c2)cc1	–	–	–	–	–	–
O=c1oc2ccccc2nc1/C=C(\O)c1ccc(Br)cc1	–	38.8	·	·	26.9	–
CC(=O)NC(=S)Nc1ccc2oc(-c3cc(F)c(F)cc3Cl)nc2c1	–	–	–	–	24	–
Cn1c(OCc2cccnc2)nc2c1c(=O)n(Cc1ccc(Cl)cc1)c(=O)n2C	?	·	16µM	?	·	11µM
O=C(Nc1ccccc1)C(=O)Nc1ccccn1	·	169	?	?	63	–
COc1ccc(N(C(=O)c2ccc(C)cc2)S(=O)(=O)c2ccc(Cl)cc2)cc1	–	·	?	·	·	·
CCOC(=O)C1CCN(C(=O)CN(c2ccc(OC)c(OC)c2)S(=O)(=O)c2ccccc2)CC1	–	–	–	–	–	–
O=C(/C=C/c1ccco1)NCC1COc2ccccc2O1 (configuration not stated)	–	–	–	–	36	–
c1ccc(-c2cc3ccccc3[nH]2)cc1	–	37.4	·	·	32.6	?
COc1ccc(OC)c(-c2cc(C3CCN(c4cc(Cl)nc(N)n4)CC3)[nH]n2)c1	18µM	–	?	?	–	?
CCN=C1S/C(=C\c2sccc2C)C(=O)N1CC	–	31	–	–	19	?
CCSC(C)CC1C/C(=N/O)c2c(CC)noc2C1 (configuration not stated)	–	–	–	?	–	–
O=C(/C=C/c1cccc([N+](=O)[O-])c1)n1cnc2ccccc21	14.1µM	–	?	?	–	?
